Test systems include HCT-15 colon; HT29 colon; SNB-75 CNS; SNB-19 CNS; U251 CNS; PC-3 prostate; SK-MEL-5 melanoma; UACC-62 melanoma; LOX IMVI melanoma; SK-MEL-28 melanoma; SK-MEL-2 melanoma; SN12C renal; UO-31 renal; TK-10 renal; ACHN renal; CAKI-1 renal; CCRF-CEM leukemia; MOLT-4 leukemia; EKVX NSCLC; A498 renal.
What all share (assay): NCI-60 one-dose screen, 48 h (100 = growth as untreated, 0 = no growth, -100 = all killed)
Holding throughout (details): 10 µM unless noted

Among the data in PubChem BioAssay (NCI) are growth values, retold here.

Each structure is given as a SMILES string. About 83,000 compounds went through this panel and 20% of them were active in at least one assay; those are over-represented in the sample as a whole.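 Plates (96-well) were seeded with cells, treated with compound at one concentration, and incubated for 48 hours before percent growth was determined.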 Unmarked numbers belong to inactive results. Activity calls are given as the source filed them. Rule for the calls: active = growth percent below 10; inactive = the rest.

For the molecule `N#Cc1ccc(-c2ccc3c(c2)NC(=O)/C3=C\c2ccc[nH]2)cc1`, the growth in the experiment on HCT-15 colon was 58.3%; in the experiment on HT29 colon it was 103%; in the experiment on SNB-75 CNS it was 57%; in the experiment with SNB-19 CNS it was 99.3%; in the experiment with U251 CNS, 103%; with PC-3 prostate, 84.7%. The growth in the experiment on SK-MEL-5 melanoma is 85.4%; in the experiment with UACC-62 melanoma, 88.4%; in the experiment on LOX IMVI melanoma, 97.5%; with SK-MEL-28 melanoma, 107%; in the experiment with SK-MEL-2 melanoma, 89.3%; in the experiment with SN12C renal it was 95.8%. Also, the growth in the experiment on UO-31 renal is 72%; in the experiment on TK-10 renal, 54.4%; in the experiment with ACHN renal it was 101%; with CAKI-1 renal it was 82.4%; in the experiment on CCRF-CEM leukemia, 103%; in the experiment on MOLT-4 leukemia, 109%.
`O=S(=O)(NCCCNc1nccc(-c2c(-c3cccc(O)c3)nc3occn23)n1)c1ccc(Br)cc1`: the growth in the experiment with HCT-15 colon is 102%; in the experiment on HT29 colon, 38.9%; in the experiment with SNB-75 CNS, 97.4%; with SNB-19 CNS, 118%; in the experiment on U251 CNS, 104%; in the experiment on PC-3 prostate, 91.1%. Besides, the growth is 47.1% with SK-MEL-5 melanoma; 8.87% (active) with UACC-62 melanoma; 46.8% with LOX IMVI melanoma; 35.5% in the experiment with SK-MEL-28 melanoma; 54.3% in the experiment on SK-MEL-2 melanoma; 105% with EKVX NSCLC. For the same molecule, the growth with UO-31 renal was 90.8%; in the experiment with TK-10 renal, 135%; in the experiment on CAKI-1 renal, 75.6%; in the experiment with CCRF-CEM leukemia, 87.9%; with MOLT-4 leukemia it was 72.9%.
Regarding `O=C1Nc2c(ccc(Cl)c2Cl)/C1=C/c1ccccn1`, the growth in the experiment on HCT-15 colon was 70.9%; in the experiment with HT29 colon it was 78.5%; in the experiment with SNB-75 CNS, 84.6%; with SNB-19 CNS, 84.5%; in the experiment with U251 CNS it was 85%; in the experiment with PC-3 prostate, 75.2%. For the same molecule, the growth with SK-MEL-5 melanoma was 83.1%; in the experiment on UACC-62 melanoma, 70.5%; with LOX IMVI melanoma, 43.9%; with SK-MEL-28 melanoma, 105%; in the experiment with SK-MEL-2 melanoma, 104%; in the experiment with SN12C renal, 97%. Also, the growth in the experiment with UO-31 renal was 73.3%; in the experiment with ACHN renal, 72.6%; in the experiment on CAKI-1 renal, -1.32% (active); in the experiment with A498 renal, 110%; with CCRF-CEM leukemia it was 23.2%.
As to `O=C(O)CNC(=O)CN1C(=O)c2ccccc2C1=O`, the growth is 105% in the experiment on HCT-15 colon; 110% in the experiment on HT29 colon; 90.4% with SNB-75 CNS; 108% with SNB-19 CNS; 96.8% in the experiment on U251 CNS; 84.1% with PC-3 prostate. For the same molecule, the growth was 99.6% in the experiment on SK-MEL-5 melanoma; 108% in the experiment with UACC-62 melanoma; 95% in the experiment with LOX IMVI melanoma; 103% in the experiment with SK-MEL-28 melanoma; 114% in the experiment with SK-MEL-2 melanoma; 99.1% in the experiment with SN12C renal. In addition, the growth in the experiment on UO-31 renal was 86.3%; in the experiment with TK-10 renal, 104%; with ACHN renal, 103%; with CAKI-1 renal it was 95.9%; in the experiment on A498 renal it was 104%; in the experiment with CCRF-CEM leukemia it was 81.1%. For the same molecule, the growth in the experiment on MOLT-4 leukemia was 91.8%.
With `Cc1ccc(-c2csc(/N=C3\C(=O)Nc4ccccc43)n2)cc1`, the growth was 32% in the experiment with HCT-15 colon; -8.75% (active) in the experiment on HT29 colon; 55.5% with SNB-75 CNS; 22.8% in the experiment on SNB-19 CNS; -47.5% (active) with U251 CNS; 2.72% (active) in the experiment on PC-3 prostate. In addition, the growth was -20.2% (active) with SK-MEL-5 melanoma; 0.615% (active) with UACC-62 melanoma; -0.0538% (active) with LOX IMVI melanoma; 13.7% in the experiment on SK-MEL-28 melanoma; -51.2% (active) with SK-MEL-2 melanoma; 23.4% with SN12C renal. Moreover, the growth with UO-31 renal is 42%; in the experiment on TK-10 renal, 8.33% (active); in the experiment on ACHN renal, 36.7%; with A498 renal, 5.79% (active); in the experiment on CCRF-CEM leukemia, 6.64% (active); in the experiment on MOLT-4 leukemia, -19.5% (active).
For the molecule `CCCCCCCC(=O)Nc1nc2[nH]c(CN3CCN(Cc4cccc(I)c4)CC3)c(CN3CCN(Cc4cccc(I)c4)CC3)c2c(=O)[nH]1`, the growth in the experiment with HCT-15 colon was -91.5% (active); in the experiment with HT29 colon, -69.8% (active); with SNB-75 CNS, -73.2% (active); in the experiment on SNB-19 CNS it was -87.5% (active); in the experiment with U251 CNS, -94.6% (active); in the experiment with PC-3 prostate, -45.7% (active). The growth with SK-MEL-5 melanoma is 2.56% (active); with UACC-62 melanoma, -98.1% (active); with LOX IMVI melanoma, -96.6% (active); in the experiment on SK-MEL-28 melanoma, -78.1% (active); in the experiment on SK-MEL-2 melanoma, -34% (active); in the experiment on EKVX NSCLC it was -44.5% (active). The growth with UO-31 renal is -99.9% (active); in the experiment with TK-10 renal, -91.9% (active); in the experiment on ACHN renal, -98.9% (active); in the experiment on A498 renal it was 45.5%; with CCRF-CEM leukemia, 1.17% (active); in the experiment on MOLT-4 leukemia, -36% (active).
As to `COc1ccc(-c2ncc(-c3ccccc3)[nH]2)cc1OC`, the growth in the experiment with HCT-15 colon was 104%; in the experiment on HT29 colon, 113%; in the experiment on SNB-75 CNS it was 108%; with SNB-19 CNS, 104%; with U251 CNS it was 113%; in the experiment on PC-3 prostate, 112%. For the same molecule, the growth with SK-MEL-5 melanoma was 106%; in the experiment on UACC-62 melanoma, 95.3%; in the experiment with SK-MEL-28 melanoma, 105%; with SK-MEL-2 melanoma, 118%; in the experiment with EKVX NSCLC, 106%; in the experiment on SN12C renal, 100%. Further, the growth in the experiment with UO-31 renal is 109%; with TK-10 renal it was 256%; in the experiment with ACHN renal it was 111%; in the experiment on CAKI-1 renal, 108%; in the experiment with A498 renal, 89.2%; in the experiment with CCRF-CEM leukemia, 18%. In addition, in the experiment with MOLT-4 leukemia, the growth is -81.9% (active).
Consider `Nc1nc(N)nc(NCc2ccccc2)n1`, for which the growth with HCT-15 colon is 97.6%; in the experiment with HT29 colon, 101%; with SNB-75 CNS, 96.5%; in the experiment on SNB-19 CNS, 107%; in the experiment with U251 CNS, 105%; in the experiment on PC-3 prostate, 105%. The growth in the experiment on SK-MEL-5 melanoma is 103%; in the experiment on UACC-62 melanoma, 101%; in the experiment on SK-MEL-28 melanoma, 106%; in the experiment on SK-MEL-2 melanoma, 112%; in the experiment with EKVX NSCLC it was 99.3%; in the experiment on SN12C renal it was 98.4%. Besides, the growth was 91.1% with UO-31 renal; 95.8% with TK-10 renal; 106% in the experiment on ACHN renal; 99.7% in the experiment on CAKI-1 renal; 105% in the experiment with A498 renal; 109% in the experiment on CCRF-CEM leukemia. In the experiment on MOLT-4 leukemia, the growth is 95.4%.
Regarding `COc1cc2nnn3c4ncccc4c(N=O)c3c2cc1OC`, the growth is 83.4% in the experiment with HCT-15 colon; 57.5% in the experiment on HT29 colon; 79.8% in the experiment on SNB-75 CNS; 102% in the experiment with SNB-19 CNS; 45.1% in the experiment with U251 CNS; 74.8% with PC-3 prostate. The growth is 113% in the experiment with SK-MEL-5 melanoma; 86.3% in the experiment with UACC-62 melanoma; 58.9% in the experiment with LOX IMVI melanoma; 81.4% in the experiment on SK-MEL-28 melanoma; 101% with SK-MEL-2 melanoma; 81.4% with SN12C renal. Also, the growth is -6.2% (active) in the experiment with UO-31 renal; 98.8% with TK-10 renal; -2.46% (active) with ACHN renal; 74.9% in the experiment with CAKI-1 renal; 174% with A498 renal; -13.4% (active) in the experiment on CCRF-CEM leukemia. The growth in the experiment on MOLT-4 leukemia was -14.9% (active).
